# Test results as given in PubChem BioAssay (NCATS).
# Values joined by “and” are separate entries in the source; they are usually repeats but may differ in a detail not shown here. Equal values may be shown once. Records with an inconclusive call do not appear. Active and inactive are the calls of the source. Unless noted, calls come from the whole dose curve; as a rule, active = well fitted curve in the direction sought with a large enough effect; inconclusive = small, poorly fitted or top-dose-only effect, or another doubt; inactive = no such curve, though single readings can be large; an effect the other way counts as inactive or inconclusive.
# What was measured:
# [1] = qHTS to identify inhibitors of the type 1 interferon - major histocompatibility complex class I in skeletal muscle: primary screen against the NCATS Mechanism Interrogation Plate v5.0 (MIPE) Libary (AID 1347411); note: nearly all actives have a fitted effect of over 65% in size; note: potency is the fitted concentration of half-maximal effect;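 for activity change, negative = inhibition: plate controls were vehicle for no effect and reference inhibitor for full effect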
# In short: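 Immortalized human C25cl48 myoblasts with HiBit knocked into endogenous HLA-B*08:01 were stimulated with 4.0 ng/ml IFN-beta and exposed to compounds (11-point 1:3 titration, top 46 uM final) for 24 hrs at 37 C; HiBiT lytic luminescence measured.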
# [2] = Primary qHTS for inhibitors of nuclear receptor binding SET domain protein 2 (NSD2) in an isogenic RCH-ACV NSD2 p.E1099K mutant (9B) (AID 1645876); note: nearly all actives have a fitted effect of over 70% in size; note: potency is the fitted concentration of half-maximal effect
# [3] = Primary qHTS for inhibitors of nuclear receptor binding SET domain protein 2 (NSD2) in an RCH-ACV wild type WT cells (2C) (AID 1645877); note: nearly all actives have a fitted effect of over 70% in size; note: potency is the fitted concentration of half-maximal effect
# [4] = NCATS anti-infectives library activity on HEK293 viability as a counter-qHTS vs the C. elegans viability qHTS (AID 1745854); note: % is set by controls: 0 for no effect and ±100 for the full control effect
# In short: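 HEK293 cells, 1500 per well, exposed 24 hr at 37C in 5% CO2 to compounds in a 1:5 titration, up to 41.7 uM final. Viability read as CellTiter-Glo luminescence after 10 min at room temperature.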
# [5] = biological target: Glutathione peroxidase 1 (Homo sapiens) (UniProt P07203); test: Primary qHTS Assay for Inhibitors of Recombinant Selenoprotein Glutathione Peroxidase 1 (GPX1) (AID 1845191); note: nearly all actives have a fitted effect of over 65% in size
# In short: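 10 nM GPX1 + cpd, 30 min RT; start w/ 1 mM GSH, 0.5 mM cumene hydroperoxide, 0.5 mM NADPH, 100 nM GR, 0.01% BSA; buffer 50 mM Tris-HCl pH 7.5, 2 mM EDTA, 150 mM NaCl; Fl 340/450, 0 & 15 min.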
# [6] = qHTS drug screen for cell cycle checkpoint inhibitors in PARPi-resistant BRCA-mutant ovarian cancer cell lines. (AID 1963452; calls by dose curve; note: potency is the fitted concentration of half-maximal effect); details: PEO1/OlaR viability, CellTiter-Glo luminescence, 96 h; for Z-AUC: stronger effect = lower value
# In short: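 PEO1, PEO4 and PEO1/OlaR ovarian cancer cells, 600 per well, exposed 96 h at 37C to a dilution series. Viability read by CellTiter-Glo luminescence, normalized to DMSO and empty wells; activity summarized as Z-AUC.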
# [7] = biological target: Phospholipid hydroperoxide glutathione peroxidase GPX4 (Homo sapiens) (UniProt P36969); test: Primary qHTS Assay for Inhibitors of Recombinant Selenoprotein Glutathione Peroxidase 4 (GPX4) (AID 1845192); details: outcome: dose series up to 50 µM unless noted; note: nearly all actives have a fitted effect of over 65% in size
# In short: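 NADPH consumption, followed by fluorescence at 340/450 nm between 0 and 15 min, reports GPX4 activity via coupled glutathione reductase (100 nM). Enzyme 200 nM was pre-exposed to compound 30 min; 0.5 mM cumene hydroperoxide and 1 mM GSH served as substrates.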
# [8] = NCATS anti-infectives library activity on the primary C. elegans qHTS viability assay (AID 1745855; calls by dose curve)
# In short: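 Viability is taken from GFP fluorescence of PE254-GFP-FLuc C. elegans imaged by laser cytometry over 7 days. Ten L1 worms per well grow at 21 °C on TOP10 E. coli capsules with titrated compound; levamisole marks toxicity.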
# [9] = Viability counterscreen for antagonist of constitutive androstane receptor (CAR) against the NCATS DSHEA and TCM libraries (AID 1794837);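 note: compound exposure lasted 24 h before viability reading; 0% is about no effect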
# In short: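 Cells: HepG2 line carrying CYP2B6 reporter and hCAR, seeded and attached 5 h. Then pin-transferred test substances plus agonist CITCO at 48 uM final; 24 h incubation; fluorogenic viability reagent, 1 h.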
# [10] = biological target: Nuclear receptor subfamily 1 group I member 3 (Homo sapiens) (UniProt Q14994); test: Primary qHTS for agonist of constitutive androstane receptor (CAR) against the NCATS DSHEA and TCM libraries (AID 1794839);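 note: HepG2 cells expressing human CAR with a CYP2B6 reporter plus PK11195 antagonist; 0% is about no effect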
# In short: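 qHTS, agonist mode: HepG2-CYP2B6-hCAR, 2,500 cells/well, 5 h attach; cpds + PK11195 0.75 µM final; 24 h, 37 °C, 5% CO2. Readouts: CellTiter-Fluor (405/540 nm), then ONE-Glo luminescence.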
# [11] = HepG2 viability counterscreen (readout 2: ATP content) against the NCATS DSHEA and TCM libraries (AID 1794840); note: 0% is about no effect
# In short: (§1)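 Same wells read twice: first fluorescence from cleaved GF-AFC substrate (25 uM final, 30 min, 37C) for live-cell protease, then CellTiter-Glo luminescence after 30 min at room temperature for ATP. HepG2 cells were exposed ~24 h to substances.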
# [12] = HepG2 viability counterscreen (readout 1: protease activity) against the NCATS DSHEA and TCM libraries (AID 1794841);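 note: cells exposed to compounds for about 24 h before the protease read; 0% is about no effect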
# In short: as §1
# [13] = biological target: Cytochrome P450 2D6 (Homo sapiens) (UniProt P10635); test: qHTS for inhibitors of CYP2D6 against the NCATS DSHEA and TCM libraries (AID 1919972); note: % is set by controls: 0 for no effect and ±100 for the full control effect
# In short: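 Steps: enzyme plus luciferin substrate dispensed; test substances pinned; 15 min RT; 1x NADPH regenerating solution added, 30–45 min RT protected from light; detection reagent, 30 min RT; luminescence measured. Minus-enzyme wells as background.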
# [14] = biological target: Cytochrome P450 2C9 (Homo sapiens) (UniProt P11712); test: qHTS for inhibitors of CYP2C9 against the NCATS DSHEA and TCM libraries (AID 1919973);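 note: luminogenic pro-luciferin CYP2C9 substrate turned into luciferin with NADPH regeneration; series mostly up to about 34 µM; % is set by controls: 0 for no effect and ±100 for the full control effect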
# In short: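 Luminescent P450-Glo readout. Enzyme plus pro-luciferin substrate in manufacturer buffer (typically 100 mM KPO4); 15 min RT preincubation; 1x NADPH regenerating system, 30-45 min RT in the dark; detection reagent 30 min.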
# [15] = biological target: Cytochrome P450 1A2 (Homo sapiens) (UniProt P05177); test: qHTS for inhibitors of CYPIA2 against the NCATS DSHEA and TCM libraries (AID 1919976); details: recombinant CYP1A2 enzyme activity, luminescence; note: potency is the fitted concentration of half-maximal effect
# In short: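 Human CYP1A2 with its pro-luciferin substrate in supplier buffer (typically 100 mM KPO4) was pre-incubated with compounds 15 min at RT. Reaction was started with 1x NADPH regeneration solution and run 30-45 min at RT in the dark, then luminescence was read after P450-Glo detection reagent (30 min RT).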
# [16] = Dual reporter qHTS for agonist of Pregnane X Receptor (hPXR) against the NCATS DSHEA and TCM libraries: Fluorescence readout (AID 1920058); note: 0% is about no effect
# In short: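 hPXR-Luc HepG2 cells (2000/well) in phenol red-free medium with charcoal-stripped FBS attached for 5 h, then were exposed to compounds for about 24 h at 37 °C. Viability was read by CellTiter-Fluor fluorescence (Ex/Em 405/540 nm) after 1 h.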
# [17] = biological target: Nuclear receptor subfamily 1 group I member 2 (Homo sapiens) (UniProt O75469); test: Dual reporter qHTS for antagonist of Pregnane X Receptor (hPXR) against the NCATS DSHEA and TCM libraries: Luminescence Readout (AID 1920060);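 note: HepG2 cells carrying hPXR luciferase reporter stimulated with rifampicin at 2 µM; 0% is about no effect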
# In short: (§2)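 hPXR-Luc HepG2 cells exposed 24 h at 37 C to compounds with 2 uM rifampicin in antagonist mode; luciferase luminescence measured by ONE-Glo, with CellTiter-Fluor viability read beforehand.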
# [18] = Dual reporter qHTS for antagonist of Pregnane X Receptor (hPXR) against the NCATS DSHEA and TCM libraries: Fluorescence Readout (AID 1920061); note: 0% is about no effect
# In short: as §2
# [19] = biological target: Calcium and integrin-binding protein 1 (Homo sapiens) (UniProt Q99828); test: Primary qHTS for Identification of Calcium Integrin Binding Protein 1 (CIB1) Competitor (AID 1508620);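 note: GST tagged CIB1 binding a fluorescein labelled alphaIIb integrin peptide tracer; top concentration of the series differs between compounds; % is set by controls: 0 for no effect and ±100 for the full control effect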
# In short: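 CIB1-GST (1 uM final) and compound incubated 15 min at room temperature before adding FITC-alphaIIb peptide tracer (100 nM final). Competition for binding read by fluorescence polarization (ex 480, em 540) after another 15 min at room temperature.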
# [20] = measured here: PEO1 parental Z-AUC
# Chain of Glutathione peroxidase 1 (Homo sapiens) (P07203 whole entry, looked up): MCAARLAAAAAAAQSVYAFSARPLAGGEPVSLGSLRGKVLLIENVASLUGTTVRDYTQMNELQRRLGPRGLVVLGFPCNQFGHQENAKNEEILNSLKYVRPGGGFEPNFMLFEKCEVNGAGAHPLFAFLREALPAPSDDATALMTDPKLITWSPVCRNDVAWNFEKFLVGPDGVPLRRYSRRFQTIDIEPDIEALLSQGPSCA
# Chain of Phospholipid hydroperoxide glutathione peroxidase GPX4 (Homo sapiens) (P36969 whole entry, looked up): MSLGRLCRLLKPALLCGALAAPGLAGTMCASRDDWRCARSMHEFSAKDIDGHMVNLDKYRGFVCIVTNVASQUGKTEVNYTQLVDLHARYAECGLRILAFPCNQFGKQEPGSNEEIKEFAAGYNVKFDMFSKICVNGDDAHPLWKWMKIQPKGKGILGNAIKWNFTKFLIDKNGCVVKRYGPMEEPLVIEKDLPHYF
# Chain of Calcium and integrin-binding protein 1 (Homo sapiens) (Q99828 whole entry, looked up): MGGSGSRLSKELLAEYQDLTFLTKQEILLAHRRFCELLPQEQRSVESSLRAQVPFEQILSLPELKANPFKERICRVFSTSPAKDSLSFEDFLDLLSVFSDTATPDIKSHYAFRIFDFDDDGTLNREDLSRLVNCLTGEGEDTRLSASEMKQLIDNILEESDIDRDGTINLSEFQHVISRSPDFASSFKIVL
# Chain of Cytochrome P450 2D6 (Homo sapiens) (P10635 whole entry, looked up): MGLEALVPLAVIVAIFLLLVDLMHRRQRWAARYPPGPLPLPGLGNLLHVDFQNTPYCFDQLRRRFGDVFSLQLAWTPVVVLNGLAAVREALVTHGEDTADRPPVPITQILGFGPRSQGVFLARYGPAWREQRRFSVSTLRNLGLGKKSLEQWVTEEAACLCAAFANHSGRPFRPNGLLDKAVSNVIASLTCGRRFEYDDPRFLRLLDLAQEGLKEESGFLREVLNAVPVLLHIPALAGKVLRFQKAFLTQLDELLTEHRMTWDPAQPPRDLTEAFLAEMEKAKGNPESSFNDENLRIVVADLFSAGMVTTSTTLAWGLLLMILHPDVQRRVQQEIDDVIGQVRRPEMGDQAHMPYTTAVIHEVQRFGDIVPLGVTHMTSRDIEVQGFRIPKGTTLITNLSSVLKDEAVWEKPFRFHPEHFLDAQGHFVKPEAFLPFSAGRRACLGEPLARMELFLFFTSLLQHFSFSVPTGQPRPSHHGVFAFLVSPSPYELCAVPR
# Chain of Nuclear receptor subfamily 1 group I member 3 (Homo sapiens) (Q14994 whole entry, looked up): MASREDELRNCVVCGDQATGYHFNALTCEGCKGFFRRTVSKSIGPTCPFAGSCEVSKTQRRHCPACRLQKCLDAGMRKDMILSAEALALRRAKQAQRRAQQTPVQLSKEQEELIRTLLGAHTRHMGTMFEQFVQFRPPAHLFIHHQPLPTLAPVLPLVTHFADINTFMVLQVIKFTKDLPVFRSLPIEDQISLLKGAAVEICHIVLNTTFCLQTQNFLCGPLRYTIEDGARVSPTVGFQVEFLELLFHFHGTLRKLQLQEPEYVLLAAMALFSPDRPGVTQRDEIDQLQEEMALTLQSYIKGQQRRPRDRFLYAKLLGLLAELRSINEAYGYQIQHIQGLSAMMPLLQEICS
# Chain of Nuclear receptor subfamily 1 group I member 2 (Homo sapiens) (O75469 whole entry, looked up): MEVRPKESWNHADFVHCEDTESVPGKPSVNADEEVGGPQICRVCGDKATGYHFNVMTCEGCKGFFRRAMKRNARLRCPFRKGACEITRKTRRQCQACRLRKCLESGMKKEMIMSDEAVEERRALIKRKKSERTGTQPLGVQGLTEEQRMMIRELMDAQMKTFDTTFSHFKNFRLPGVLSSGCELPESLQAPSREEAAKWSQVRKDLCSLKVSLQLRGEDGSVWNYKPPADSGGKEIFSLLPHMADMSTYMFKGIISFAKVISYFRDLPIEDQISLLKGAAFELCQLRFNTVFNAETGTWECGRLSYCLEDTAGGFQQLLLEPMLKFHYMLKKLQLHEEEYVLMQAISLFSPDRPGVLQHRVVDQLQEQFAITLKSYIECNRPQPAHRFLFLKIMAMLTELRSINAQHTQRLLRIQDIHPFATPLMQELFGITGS
# Chain of Cytochrome P450 1A2 (Homo sapiens) (P05177 whole entry, looked up): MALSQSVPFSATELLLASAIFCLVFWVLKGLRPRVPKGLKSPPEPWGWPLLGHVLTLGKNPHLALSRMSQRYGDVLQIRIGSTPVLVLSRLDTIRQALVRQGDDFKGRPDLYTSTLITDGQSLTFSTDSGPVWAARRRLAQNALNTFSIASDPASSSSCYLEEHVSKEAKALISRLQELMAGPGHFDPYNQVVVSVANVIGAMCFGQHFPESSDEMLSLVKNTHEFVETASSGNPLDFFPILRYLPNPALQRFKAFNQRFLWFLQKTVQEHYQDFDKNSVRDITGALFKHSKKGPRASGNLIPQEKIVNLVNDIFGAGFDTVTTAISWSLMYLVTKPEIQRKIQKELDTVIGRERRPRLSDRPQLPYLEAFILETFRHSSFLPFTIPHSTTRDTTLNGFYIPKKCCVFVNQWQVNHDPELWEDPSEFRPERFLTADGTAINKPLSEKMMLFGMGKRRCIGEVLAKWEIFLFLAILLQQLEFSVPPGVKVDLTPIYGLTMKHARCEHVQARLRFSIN
# Chain of Cytochrome P450 2C9 (Homo sapiens) (P11712 whole entry, looked up): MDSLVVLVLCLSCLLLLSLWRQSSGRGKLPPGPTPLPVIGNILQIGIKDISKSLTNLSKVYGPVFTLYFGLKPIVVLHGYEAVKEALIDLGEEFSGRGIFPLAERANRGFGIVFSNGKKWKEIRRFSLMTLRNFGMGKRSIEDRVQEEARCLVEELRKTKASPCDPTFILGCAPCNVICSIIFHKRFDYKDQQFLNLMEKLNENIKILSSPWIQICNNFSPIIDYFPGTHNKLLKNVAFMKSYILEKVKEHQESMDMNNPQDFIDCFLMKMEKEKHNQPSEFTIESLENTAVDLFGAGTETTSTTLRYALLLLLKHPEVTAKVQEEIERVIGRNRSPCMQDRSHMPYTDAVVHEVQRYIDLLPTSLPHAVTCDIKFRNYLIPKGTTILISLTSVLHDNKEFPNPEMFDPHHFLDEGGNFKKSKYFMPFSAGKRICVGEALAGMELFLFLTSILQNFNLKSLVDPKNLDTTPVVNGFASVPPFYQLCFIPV
compound,measurement,setting,value
CNC(=O)[C@@H](NC(=O)[C@H](CC(C)C)[C@H](O)C(=O)NO)C(C)(C)C,Potency,[1],inactive
same,Potency,[2],18600 nM (active)
same,Potency,[3],13200 nM (active)
same,Potency,[4],inactive
same,Potency,[5],inactive
same,Z-AUC,[6],1.14 (inactive)
same,Z-AUC,[6]; [20],0.454
same,Z-AUC,[6]; measured here: PEO4 Z-AUC,0.976
COc1ccc2[nH]c3c(c2c1)CCN[C@]31CS[C@@H]2c3c(OC(C)=O)c(C)c4c(c3[C@H](COC1=O)N1[C@@H]2[C@H]2c3c(cc(C)c(OC)c3O)C[C@@H]([C@@H]1O)N2C)OCO4,Potency,[1],53.5 nM (active)
same,Potency,[2],1.7 nM (active)
same,Potency,[3],1.7 nM (active)
same,outcome,[5],inactive [at 9.52 µM]
same,"activity change, negative = inhibition",[7],-15.3% [at 9.73 µM] (inactive)
same,Potency,[6],31.7 nM (active)
same,Z-AUC,[6]; [20],-2.79
same,Z-AUC,[6]; measured here: PEO4 Z-AUC,-2.86
COc1ccnc2[nH]cc(C(=O)C(=O)N3CCN(C(=O)c4ccccc4)C[C@H]3C)c12,Potency,[1],inactive
same,Potency,[2],inactive
same,Potency,[3],inactive
same,Potency,[4],inactive
same,Potency,[8],inactive
same,Potency,[5],inactive
same,Potency,[7],inactive
same,Z-AUC,[6],1.3 (inactive)
same,Z-AUC,[6]; [20],1.05
same,Z-AUC,[6]; measured here: PEO4 Z-AUC,1.31
C[C@H]1[C@H](C)CC[C@]2(C(=O)O)CC[C@]3(C)C(=CC[C@@H]4[C@@]5(C)CC[C@H](O)C(C)(C)[C@@H]5CC[C@]43C)[C@H]12,Potency,[1],inactive
same,Potency,[2],inactive
same,Potency,[3],inactive
same,outcome,[9],inactive
same,outcome,[10],inactive
same,outcome,[11],inactive
same,outcome,[12],inactive
same,Potency,[5],inactive
same,Potency,[7],inactive
same,Potency,[13],inactive
same,Potency,[14],inactive
same,Potency,[15],3550 nM (active)
same,outcome,[16],inactive
same,outcome,[17],inactive
same,outcome,[18],inactive
same,Z-AUC,[6],0.556 (inactive)
same,Z-AUC,[6]; [20],0.879
same,Z-AUC,[6]; measured here: PEO4 Z-AUC,0.501
Nc1nc(F)nc2c1ncn2C1OC(COP(=O)(O)O)C(O)C1O (stereo not given),Potency,[1],inactive
same,Potency,[2],2950 nM (active)
CNC(=O)Cn1cc(-c2ccc3c(c2)C(F)CC32NC(=O)N(CC(=O)N(Cc3ccc(F)cc3)C(C)C(F)(F)F)C2=O)cn1 (stereo not given),Potency,[1],inactive
same,Potency,[2],83.3 nM (active)
same,Potency,[3],132 nM (active)
same,Potency,[5],inactive
same,Potency,[7],inactive
same,Z-AUC,[6],0.772 (inactive)
same,Z-AUC,[6]; [20],0.67
same,Z-AUC,[6]; measured here: PEO4 Z-AUC,0.562
CNC(=O)Cn1cc(-c2ccc3c(c2)C(F)CC32NC(=O)N(CC(=O)N(Cc3ccc(F)cc3)[C@@H](C)C(F)(F)F)C2=O)cn1 (stereo not given in full),Potency,[1],inactive
same,Potency,[2],52.5 nM (active)
same,Potency,[3],66.1 nM (active)
same,Potency,[5],inactive
same,Potency,[7],inactive
same,Z-AUC,[6],0.811 (inactive) and 1.3 (inactive)
same,Z-AUC,[6]; [20],0.434 and 1.73
same,Z-AUC,[6]; measured here: PEO4 Z-AUC,0.0101 and 0.997
Cc1ccc(-n2c(C)cc(-c3nnc4n3CCCCC4)c2C)cc1,Potency,[1],inactive
same,Potency,[19],inactive
same,Potency,[2],18600 nM (active)
same,Potency,[3],18600 nM (active)
same,Potency,[7],inactive
same,Z-AUC,[6],1.28 (inactive)
same,Z-AUC,[6]; [20],1.19
same,Z-AUC,[6]; measured here: PEO4 Z-AUC,1.13
